Assay results as given in the supplement of paper PMC3484114.
± gives the standard deviation.

Tested on: OVCAR-3-derived ovarian cancer stem-like cells (spheroids)
Assay: cell growth relative to untreated control; higher = more growth (less inhibition)
Settings: 2.29 µM; 96 h
In short: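 Viability of stem-like cells from OVCAR-3 spheroids was assessed with TOX8 resazurin fluorescence at ex 560/em 590 nm. The cells had been trypsin-dissociated, seeded at 50,000 cells/mL in stem cell medium in ultra-low attachment 96-well plates and preincubated 24 h, then treated with compounds at 2.29 uM for 96 h at 37°C, 5% CO2, in 4 replicate wells, with fluorescence read after 4 h. Results were converted to percent growth against untreated wells after blank subtraction and Grubbs outlier removal.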

NC(=S)N/N=C/c1ccc(OC(=O)COc2ccccc2Cl)cn1 and CCc1cccc(C(C)C)c1NC(=O)/C(=N\NC(N)=O)C(C(=O)OC)c1cnc2ccccc2n1 (stereo not given) are within error of each other in cell growth: 90.5 ± 27% for the first, 71.4 ± 14% for the second.

First: Cc1ccc2c(ccc(C=Cc3ccc(O)c4ncccc34)[n+]2C)c1
Second: Cc1nc(-c2cccnc2)sc1C(=O)/C=C/c1ccc(Cl)cc1Cl
The cell growth of the first is lower: 23.7 ± 4.7% for the first, 114 ± 34% for the second.

Cc1[nH]c(=O)[nH]c(=O)c1/C=C/C(=O)NC(CO)CC(C)C (stereo not given) and Cc1cn(C2CC(O)C(CO)O2)c(=O)[nH]c1=O (stereo not given) are within error of each other in cell growth: 94.2 ± 22% for the first, 92.3 ± 10% for the second.

Compared with Cc1c(C(=O)C/C(=N\O)C(=O)Nc2cc(Cl)c(Cl)cc2Cl)[n+](=O)c2ccccc2n1[O-], COC(=O)c1c[nH]c2c1-c1cc(C(=O)OCc3ccccc3)n(S(=O)(=O)c3ccc(C)cc3)c1C(=O)C2=O is lower in cell growth: 68.5 ± 17% for the first, 20.9 ± 3.5% for the second.

N#CC(=S)Nc1ccc(Cl)c(Cl)c1 and Cc1ccc(NC(=S)C#N)c(C)c1 are within error of each other in cell growth: 90.6 ± 12% for the first, 89.9 ± 27% for the second.

N=N/C(=C\c1c(O)[nH]c2ccccc12)c1ccccc1 and CN(C)c1cccc(/C=C(\C#N)c2ccccc2)c1 are within error of each other in cell growth: 64.5 ± 16% for the first, 66.6 ± 7.2% for the second.

First: O=[N+]([O-])c1ccc(-c2cn(-c3ccc(Cl)cc3)cn2)cc1
Second: Cn1ncc2cc3c(Nc4ccc(Cl)cc4)cccc3nc21
The cell growth of the first is higher: 106 ± 23% for the first, 8 ± 4.9% for the second.

CC(C)N.CC(C)N.[Cl-].[Cl-].[OH-].[OH-].[Pt] and CC(C)C(C)C=CC(C)C1CCC2C3=CC=C4CC(O)CCC4(C)C3CCC21C (stereo not given) are within error of each other in cell growth: 65.4 ± 57% for the first, 97.6 ± 23% for the second.

CCCCCCCCCCCCCCCC[N+](C)(C)CCl and CN(C)CCCN1c2ccc3ccccc3c2Sc2cccc(Cl)c21 are the same in cell growth: 104 ± 17% for the first, 104 ± 19% for the second.

CC(C)=CC1C(C(=O)O)C1(C)C (stereo not given) and C=C1C(=O)OCC2C(C(=O)O)=CC3C(C)C(C)=CC123 (stereo not given) are within error of each other in cell growth: 103 ± 37% for the first, 76.4 ± 10% for the second.

CO[C@H]1C[C@@H]2CC[C@@H](C)[C@@](O)(O2)C(=O)C(=O)N2CCCC[C@H]2C(=O)O[C@H]([C@H](C)C[C@@H]2CC[C@@H](O)[C@H](OC)C2)CC(=O)[C@H](C)/C=C(\C)[C@@H](O)[C@@H](OC)C(=O)[C@H](C)C[C@H](C)/C=C/C=C/C=C/1C and C[C@]12C=CC(=O)C=C1[C@@H](F)C[C@H]1[C@@H]3CC[C@](O)(C(=O)CO)[C@@]3(C)C[C@H](O)[C@@]12F are within error of each other in cell growth: 97 ± 21% for the first, 80 ± 22% for the second.

Oc1ccc(-c2nc3ccccc3s2)cc1 and NC1N=C(c2ccc(Cl)cc2)C2=C(N1)c1ccccc1CC2 (stereo not given) are within error of each other in cell growth: 94.8 ± 14% for the first, 85.7 ± 6.7% for the second.

COc1ccc(O)cc1 and COc1ccc(C(=O)/C(Br)=C\C(=O)O)cc1 are within error of each other in cell growth: 62.6 ± 18% for the first, 75.5 ± 16% for the second.

Compared with Cc1nc(Cl)c(C)c(Cl)n1, Cc1nc2c(nc1C)C(=O)c1ccccc1C2=O is lower in cell growth: 88.2 ± 11% for the first, 54.6 ± 6.1% for the second.

Compared with OC(CN1CCCCC1)c1ccc(/C=C/c2ccc(Cl)cc2)cc1 (stereo not given), COc1ccc(-c2csc(=[N+]3CCCCC3)s2)cc1 is lower in cell growth: 112 ± 16% for the first, 80 ± 11% for the second.

First: C=C1CC(COc2cc(=O)oc3ccccc23)(c2ccccc2)OC1=O (stereo not given)
Second: NC1(CCNC(=O)c2ccccc2)CCN(C(=O)c2ccccc2)CC1
The cell growth of the first is lower: 76.3 ± 22% for the first, 118 ± 19% for the second.

Going from BrCCC[P+](c1ccccc1)(c1ccccc1)c1ccccc1 to CN1CCC23c4ccccc4NC1C21CCN(C)C3Nc2ccccc21, the cell growth rises from 42.9 ± 7.3% to 118 ± 10%.

CCOC(=O)CCn1ncc(Cl)c(Cl)c1=O and CCOC(=O)/N=C(\N)SCc1ccccc1 are within error of each other in cell growth: 74.8 ± 21% for the first, 78.4 ± 11% for the second.

First: COC(=O)c1ccc(NCc2cc(O)ccc2O)cc1
Second: COC(=O)c1[nH]c(=S)[nH]c(=O)c1-c1ccc(Cl)cc1
The cell growth of the first is higher: 108 ± 12% for the first, 37.8 ± 14% for the second.

Going from CCSC(=O)N1c2ccc(OC)cc2C=CC1C#N (stereo not given) to Nc1ncnc2c(C3OC(CO)C(O)C3O)[nH]nc12 (stereo not given), the cell growth falls from 52.9 ± 11% to 23.9 ± 5.3%.
